# Measurements from PubChem BioAssay (EPA / NIEHS).
# Several values for one entry are separate records, joined by “and”; a condition that tells them apart may be missing. Equal values may be shown once. Records with an inconclusive call do not appear. Activity calls are given as the source filed them. The calls were made as follows: active = hit-call score of the fitted dose curve at least 0.9, where 1 is the maximum; inconclusive = response in the unintended direction; inactive = score below 0.9.
# Molecular target: zebrafish Thyroid Hormone Receptor beta (TRb), thrb (gene 30607) (UniProt Q9PVE4)
# Experiment: ATG_zfTRb_XSP2: Attagene TRANS-FACTORIAL Multi-Species (XSP1) HepG2 Assay for zebrafish Thyroid Hormone Receptor beta (TRb) (AID 2283836);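 as to AC50: potency for induction of reporter signal above DMSO so agonist direction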
# Method: ATG_XSP2_multi-species_TRANS is a cell-based, multiplexed assay created by modifying the existing Attagene TRANS-FACTORIAL system to include a panel of nuclear receptors from some or all the following species: human (Homo sapiens), mouse (Mus musculus), frog (Xenopus laevis), zebrafish (Danio rerio), chicken (Gallus gallus), and turtle (Chrysemys picta). The ECOTOX-FACTORIAL format uses HepG2, a human liver cell line, with measurements taken at 24 hours after chemical dosing in a 24-well plate. Xsp2 included 3 nM 6-alpha-fluorotestosterone and 1.5 nM norgestrel to stimulate the androgen receptor.ATG_zfTRb_XSP2 is one of 29 assay components measured or calculated from the ATG_XSP2_multi-species_TRANS assay. It is designed to make measurements of mRNA induction, a form of inducible reporter, as detected with fluorescence intensity signals by Reverse transcription polymerase chain reaction (RT-PCR) and Capillary electrophoresis technology.The assay endpoint ATG_zfTRb_XSP2 was analyzed in the positive analysis fitting direction relative to DMSO as the negative control and baseline of activity. Using a type of inducible reporter, measures of mRNA for gain-of-signal activity can be used to understand the reporter gene at the transcription factor-level as they relate to the gene TR. Furthermore, this assay endpoint can be referred to as a primary readout, because this assay has produced multiple assay endpoints where this one serves a reporter gene function. To generalize the intended target to other relatable targets, this assay endpoint is annotated to the nuclear receptor intended target family, where the subfamily is non-steroidal.
# Human liver HepG2 cells are transiently transfected with multiple reporter transcription units (MRTUs) in 6-well plates using FuGene 6 reagent (Roche; 3 ml FuGene/1 mg DNA). The MRTU constructs are regulated by a cis-regulating element (promoter). […] A major difference between the CIS and TRANS system is that in CIS activities of endogenous TFs are measured, whereas the TRANS assay evaluates changes in activities of exogenous, chimeric NR-Gal4 proteins. […] At the end of 24 hour incubation, total RNA was isolated using TriZol reagent (Invitrogen). The isolated RNA is then reverse-transcribed using oligo(dT) primer and Mo-MLV reverse transcriptase (Invitrogen) with DNAse I (Ambion) treatment for 30 min. The one-tenth of the produced cDNA was amplified by PCR using Taq DNA polymerase (Invitrogen) and two reporter sequence-specific primers. The PCR products were fluorescently labeled by primer extension with 6-arboxyfluorescein (6-FAM) 5'-labeled reporter sequence-specific primer (2 min at 95 C, 20 s at 68 C and 10 min at 72 C) and these products were digested with 5U of HpaI (New England Biolabs) for 2h at 37 C. The fragments were purified using Qiaquick PCR columns (Qiagen), analyzed on an ABI 3130xL genetic analyzer (Applied Biosystems) with peak positions identified by using a set of X-rhodamine (ROX)-labeled MapMarker1000 molecular weight standards (BioVentures). The raw capillary electrophoresis data was processed using Attagraph software (Attagene).
# Sequence of zebrafish Thyroid Hormone Receptor beta (TRb), thrb (gene 30607) (Q9PVE4 whole entry, looked up): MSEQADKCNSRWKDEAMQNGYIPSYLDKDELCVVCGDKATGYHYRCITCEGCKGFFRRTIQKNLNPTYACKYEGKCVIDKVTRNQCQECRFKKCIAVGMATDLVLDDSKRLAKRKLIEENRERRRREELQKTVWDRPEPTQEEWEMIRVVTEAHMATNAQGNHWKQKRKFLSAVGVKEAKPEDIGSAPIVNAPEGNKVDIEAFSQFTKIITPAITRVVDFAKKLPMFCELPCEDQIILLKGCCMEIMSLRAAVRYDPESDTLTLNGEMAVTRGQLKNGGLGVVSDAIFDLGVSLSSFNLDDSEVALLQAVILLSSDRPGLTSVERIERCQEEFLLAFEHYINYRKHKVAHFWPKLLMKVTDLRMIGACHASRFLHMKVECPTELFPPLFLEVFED
SMILES,outcome,AC50
O=c1c(-c2ccc(O)cc2)coc2cc(O)ccc12,inactive,
c1ccc2c(c1)ccc1ccccc12,inactive,
O=C(O)Cc1cc(I)c(Oc2cc(I)c(O)c(I)c2)c(I)c1,,45.5 nM (active) and 14.4 nM (active)
Oc1cc2ccccc2c2ccccc12,,33.4 µM (active)
C#C[C@]1(O)CC[C@H]2[C@@H]3CCC4=CC(=O)CC[C@@H]4[C@H]3CC[C@@]21C,inactive,
CCC(=C(c1ccc(O)cc1)c1ccc(OCCN(C)C)cc1)c1ccccc1,inactive,
CC[C@H](c1ccc(O)cc1)[C@@H](CC)c1ccc(O)cc1,inactive,
CCC(C)(C)C1CCC(O)CC1 (stereo not given),inactive,
CCCOC(=O)c1ccc(O)cc1,inactive,
Cc1oc(-c2ccccc2)nc1CCOc1ccc(C[C@H](Nc2ccccc2C(=O)c2ccccc2)C(=O)O)cc1,inactive,
